Measured values as given in PubChem BioAssay (Tox21).
Results filed as inconclusive are left out. Unmarked numbers belong to inactive results. Active and inactive are the calls of the source. Calls come from the whole dose curve; as a rule, active = well fitted curve in the direction sought with a large enough effect in the repeat runs; inconclusive = weak or mixed curves; inactive = no such curve, though single readings can be large; an effect the other way counts as inactive or inconclusive. Positions of bridges follow the written chain, without caps; N, C: chain ends. Residues, ends and D or L forms follow the SMILES beside them.

tested on: not listed separately; assay: qHTS assay to identify aromatase inhibitors - cell viability counter screen (AID 743084); conditions: MCF-7 aro ERE viability, CellTiter-Fluor, 24 h; series mostly up to 70.3 µM; activity change, negative = cytotoxicity: at the top concentration;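 note: cells stimulated with testosterone during compound exposure; nearly all actives have a fitted effect of over 55% in size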
% is set by controls: 0 for no effect and ±100 for the full control effect; potency is the fitted concentration of half-maximal effect.

SMILES	activity change, negative = cytotoxicity	Potency
NCCCC[C@H](NC(=O)[C@@H]1CCCN1C(=O)[C@@H]1CSSC[C@H](NC(=O)CNC(=O)CNC(=O)CN)C(=O)N[C@@H](Cc2ccc(O)cc2)C(=O)N[C@@H](Cc2ccccc2)C(=O)N[C@@H](CCC(N)=O)C(=O)N[C@@H](CC(N)=O)C(=O)N1)C(=O)NCC(N)=O (H-GGGCYFQNCPKG-NH2; disulfide 4-9)	3.96%	–
CC(O)[C@H]1CC[C@H]2[C@@H]3CC[C@@H]4C[C@@H](O)CC[C@]4(C)[C@H]3CC[C@]12C (stereo partly specified)	-1.28%	–
CC(C)(C)NC[C@H](O)COc1ccccc1C1CCCC1	2.88% [at 32.5 µM]	–
CCCCCCCCCCCCCCCCSCC(COC)COP(=O)([O-])OCC[N+](C)(C)C (stereo unspecified)	3.23%	–
OCCN1CCN(CC/C=C2/c3ccccc3Sc3ccc(Cl)cc32)CC1	-22.6% [at 32.5 µM]	–
CN(C)CC/C=C1/c2ccccc2CSc2ccccc21	-0.232% [at 32.5 µM]	–
CN1[C@@H]2CC[C@H]1CC(OC(c1ccccc1)c1ccccc1)C2 (stereo partly specified)	–	inactive
CCN(CC)c1ccc(N=Nc2ccc(S(=O)(=O)N(C)C)cc2)c(S(=O)(=O)NCC[n+]2ccccc2)c1	8.67%	–
O=C(O)c1cc2ccccc2c(Cc2c(O)c(C(=O)O)cc3ccccc23)c1O	1.47%	–
CC(CN(C)C)CN1c2ccccc2Sc2ccc(C(F)(F)F)cc21 (stereo unspecified)	-1.45%	–
C=C1/C(=C\C=C2/CCC[C@]3(C)[C@@H]([C@H](C)OCCC(C)(C)O)CC[C@@H]23)C[C@@H](O)C[C@@H]1O	-14.7%	–
C[C@]12C=CC(=O)N[C@@H]1CC[C@@H]1[C@@H]2CC[C@]2(C)[C@@H](C(=O)Nc3cc(C(F)(F)F)ccc3C(F)(F)F)CC[C@@H]12	9.41%	–
O=S(O)CNc1ccc(S(=O)(=O)c2ccc(NCS(=O)O)cc2)cc1	2.12%	–
CCC(=O)c1ccc2c(c1)N(CCCN1CCN(CCO)CC1)c1ccccc1S2	-7.62%	–
CN(C)CCC=C1c2ccccc2C(C)(C)c2ccccc21	-11.8%	–
CCNC(=O)[C@@H]1CCCN1C(=O)[C@H](CCCN=C(N)N)NC(=O)[C@H](CC(C)C)NC(=O)[C@@H](Cc1c[nH]c2ccccc12)NC(=O)[C@H](Cc1ccc(O)cc1)NC(=O)[C@H](CO)NC(=O)[C@H](Cc1c[nH]c2ccccc12)NC(=O)[C@H](Cc1cnc[nH]1)NC(=O)[C@@H]1CCC(=O)N1	–	29.8 µM (active)
COc1cc([C@@H]2c3cc4c(cc3C(O[C@@H]3O[C@@H]5CO[C@@H](C)O[C@H]5[C@H](O)[C@H]3O)C3COC(=O)[C@@H]32)OCO4)cc(OC)c1OP(=O)(O)O (stereo partly specified)	–	inactive
C[C@]12CCC(=O)C[C@@H]1CC[C@@H]1[C@@H]2CC[C@]2(C)C=CC[C@@H]12	2.2%	–
CC(=O)OC[C@H]1O[C@@H](O[C@H]2[C@H](O)[C@@H](OC(=O)c3ccccc3C(=O)O)[C@H](O)O[C@@H]2COC(C)=O)[C@H](O)[C@@H](OC(=O)c2ccccc2C(=O)O)[C@@H]1O	10.1%	–
COc1ccc2c(c1)OC(C)(C)C(c1ccccc1)C2c1ccc(OCCN2CCCC2)cc1 (stereo unspecified)	-7.97%	–

biological target: Aryl hydrocarbon receptor (Homo sapiens) (UniProt P35869); assay: qHTS assay to identify small molecule that activate the aryl hydrocarbon receptor (AhR) signaling pathway (AID 743085); conditions: HepG2 AhR-luc (HG2L7.5c1), luciferase, 24 h; series mostly up to 70.3 µM; activation: at the top concentration; note: nearly all actives have a fitted effect of over 15% in size;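 for activation: HG2L7.5c1 human HepG2 liver cells with stably integrated DRE-driven firefly reporter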
Method in brief: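 Compounds were tested in HepG2 hepatocellular carcinoma cells harbouring a stably integrated luciferase gene under control of 20 DREs. Increased reporter signal after 24 h treatment at 37C was taken as AhR activation.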

Chain of Aryl hydrocarbon receptor (Homo sapiens) (P35869 whole entry, looked up): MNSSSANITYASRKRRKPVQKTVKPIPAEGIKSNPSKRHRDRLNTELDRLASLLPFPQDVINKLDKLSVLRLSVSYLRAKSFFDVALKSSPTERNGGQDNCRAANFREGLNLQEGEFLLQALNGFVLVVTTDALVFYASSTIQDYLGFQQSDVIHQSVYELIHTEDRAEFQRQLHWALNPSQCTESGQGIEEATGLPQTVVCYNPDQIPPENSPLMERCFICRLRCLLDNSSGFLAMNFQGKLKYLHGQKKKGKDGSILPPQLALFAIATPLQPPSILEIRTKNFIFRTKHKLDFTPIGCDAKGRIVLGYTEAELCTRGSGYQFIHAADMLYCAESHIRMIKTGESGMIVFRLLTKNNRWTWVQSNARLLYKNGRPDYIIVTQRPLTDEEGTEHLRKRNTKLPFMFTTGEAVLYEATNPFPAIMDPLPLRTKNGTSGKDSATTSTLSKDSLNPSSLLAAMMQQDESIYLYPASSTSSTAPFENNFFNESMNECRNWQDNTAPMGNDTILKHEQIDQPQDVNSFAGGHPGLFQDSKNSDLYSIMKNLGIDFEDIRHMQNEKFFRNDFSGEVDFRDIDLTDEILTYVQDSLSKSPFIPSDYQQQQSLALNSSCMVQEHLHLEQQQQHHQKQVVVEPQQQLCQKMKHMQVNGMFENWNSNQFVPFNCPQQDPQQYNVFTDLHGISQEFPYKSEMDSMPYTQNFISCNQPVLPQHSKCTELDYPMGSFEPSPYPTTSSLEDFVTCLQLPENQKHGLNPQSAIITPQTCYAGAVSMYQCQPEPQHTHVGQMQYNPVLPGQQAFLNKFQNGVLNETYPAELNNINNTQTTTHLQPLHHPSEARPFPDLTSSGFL

SMILES	activation	Potency
O=C(Nc1ccc(/C=C/c2ccc(NC(=O)c3cc(S(=O)(=O)O)c4cccnc4c3O)cc2S(=O)(=O)O)c(S(=O)(=O)O)c1)c1cc(S(=O)(=O)O)c2cccnc2c1O	3.92%	–
CC(O)[C@H]1CC[C@H]2[C@@H]3CC[C@@H]4C[C@@H](O)CC[C@]4(C)[C@H]3CC[C@]12C (stereo partly specified)	-0.695%	–
CC(C)(C)NC[C@H](O)COc1ccccc1C1CCCC1	1.55% [at 32.5 µM]	–
OCCN1CCN(CC/C=C2/c3ccccc3Sc3ccc(Cl)cc32)CC1	-0.516% [at 32.5 µM]	–
CN(C)CC/C=C1/c2ccccc2CSc2ccccc21	-1.93% [at 32.5 µM]	–
CN1CCN(CCCN2c3ccccc3Sc3ccccc32)CC1	8.88%	–
CN1[C@@H]2CC[C@H]1CC(OC(c1ccccc1)c1ccccc1)C2 (stereo partly specified)	–	inactive
CC1=C(C(=O)OCCN(Cc2ccccc2)c2ccccc2)C(c2cccc([N+](=O)[O-])c2)C(P2(=O)OCC(C)(C)CO2)=C(C)N1 (stereo unspecified)	4.41%	–
CC(CN(C)C)CN1c2ccccc2Sc2ccc(C(F)(F)F)cc21 (stereo unspecified)	-0.572%	–
C[C@]12C=CC(=O)N[C@@H]1CC[C@@H]1[C@@H]2CC[C@]2(C)[C@@H](C(=O)Nc3cc(C(F)(F)F)ccc3C(F)(F)F)CC[C@@H]12	0.239%	–
CCNC(=O)[C@@H]1CCCN1C(=O)[C@H](CCCN=C(N)N)NC(=O)[C@H](CC(C)C)NC(=O)[C@@H](Cc1c[nH]c2ccccc12)NC(=O)[C@H](Cc1ccc(O)cc1)NC(=O)[C@H](CO)NC(=O)[C@H](Cc1c[nH]c2ccccc12)NC(=O)[C@H](Cc1cnc[nH]1)NC(=O)[C@@H]1CCC(=O)N1	-14%	–
COc1ccc(C(=O)Nc2ccccc2CCC2CCCCN2C)cc1 (stereo unspecified)	-0.108%	–
COc1cc2[nH]c(C)c(CCN3CCN(c4ccccc4)CC3)c2cc1OC	9.34%	–
CCCC1([C@H](O)C/C=C/[C@H]2[C@H](O)CC(=O)[C@@H]2CCCCCCC(=O)OC)CCC1	-2.01%	–
CN1CC(O)c2cc(N=NC(N)=O)c(O)cc21 (stereo unspecified)	5.03%	–
CC(CN(C)C)CN1c2ccccc2S(=O)(=O)c2ccccc21 (stereo unspecified)	0.222%	–
CC1(S(=O)(=O)O)CC(=O)c2ccccc2C1=O (stereo unspecified)	–	10.6 µM (active)
C[C@H]1C[C@H]2[C@@H]3CCC4=CC(=O)C=C[C@]4(C)[C@@]3(F)[C@@H](O)C[C@]2(C)[C@@]1(O)C(=O)CCl	–	6.68 µM (active)
CN1[C@@H]2CCC[C@H]1CC(NC(=O)c1nn(C)c3ccccc13)C2 (stereo partly specified)	6.53%	–
COc1ccc2c(c1)OC(C)(C)C(c1ccccc1)C2c1ccc(OCCN2CCCC2)cc1 (stereo unspecified)	-1.05%	–
COC(=O)C1=C(C)NC(C)=C(C(=O)O[C@H]2CCN(Cc3ccccc3)C2)[C@H]1c1cccc([N+](=O)[O-])c1	0.355%	–
